Measurements reported in PubChem BioAssay (NCI).
This is part of a sample that, as a whole, favours compounds with a hit. Of some 79,000 tested, about 15% had one in any assay. Activity calls are given as the source filed them. No stated cut-off is given here; in the data, active means growth inhibition above about 70%; inactive means the rest.

Experiments:
[1] = NCI Yeast Anticancer Drug Screen. Data for the wt1 strain (AID 149);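 further: 0% = growth of vehicle-treated wt1 cultures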; conditions: S. cerevisiae wt1 strain (SPY 50644) growth inhibition, stronger effect = higher value
In short: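 Vehicle-normalised growth inhibition; strain wt1; compound exposure.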

[2] = NCI Yeast Anticancer Drug Screen. Data for the rad50EPP+ strain (AID 151);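 further: 0% = growth of vehicle-treated control cultures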; conditions: S. cerevisiae rad50 mutant strain, stronger effect = higher value
In short: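 Read-out is yeast growth inhibition relative to vehicle; cells used were the rad50EPP+ strain.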

[3] = NCI Yeast Anticancer Drug Screen. Data for the mgt1 strain (AID 153); conditions: S. cerevisiae mgt1 mutant growth inhibition, stronger effect = higher value
In short: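 Measured: inhibition of mgt1 yeast growth by compound, normalized to vehicle-treated cultures.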

[4] = NCI Yeast Anticancer Drug Screen. Data for the rad50 strain (AID 155);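 further: 0% = growth of vehicle-only cultures of the same strain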; conditions: S. cerevisiae rad50 strain growth inhibition, stronger effect = higher value
In short: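 A DNA repair-deficient yeast mutant serves as the test organism; compound-induced growth inhibition is calculated against vehicle-treated cells.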

[5] = NCI Yeast Anticancer Drug Screen. Data for the mec2-1 strain (AID 157); conditions: S. cerevisiae mec2-1 strain, stronger effect = higher value
In short: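 Using mec2-1 yeast: add compound, measure growth, express inhibition versus vehicle-treated cultures.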

[6] = NCI Yeast Anticancer Drug Screen. Data for the rad14 strain (AID 159);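 further: 0% = growth of vehicle-treated control cultures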; conditions: S. cerevisiae rad14 strain growth inhibition, stronger effect = higher value
In short: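 Vehicle-treated cultures served as the baseline for growth inhibition of a DNA repair-mutant yeast strain exposed to each compound.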

[7] = NCI Yeast Anticancer Drug Screen. Data for the sgs1 mgt1 strain (AID 161);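 further: 0% = growth of cultures given vehicle only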; conditions: S. cerevisiae sgs1 mgt1 strain, stronger effect = higher value
In short: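 Percent growth inhibition was derived by comparing compound-exposed mutant yeast with vehicle-exposed cultures. The strain carries alterations in DNA damage repair.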

[8] = NCI Yeast Anticancer Drug Screen. Data for the CLN2oe strain (AID 163);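 further: 0% = growth of vehicle-only control cultures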; conditions: S. cerevisiae CLN2oe strain, stronger effect = higher value
In short: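 Whole-cell yeast growth assay. A strain engineered for altered cell-cycle control received compound, and inhibition relative to vehicle-treated cultures was recorded.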

[9] = NCI Yeast Anticancer Drug Screen. Data for the cln2 rad14 strain (AID 165);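 further: 0% = growth equal to vehicle treated cultures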; conditions: S. cerevisiae cln2 rad14 strain, stronger effect = higher value
In short: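 Yeast strain cln2 rad14, bearing defects in cell cycle control and DNA repair, serves as the test system; values reflect growth inhibition compared with vehicle.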

[10] = NCI Yeast Anticancer Drug Screen. Data for the bub3 strain (AID 167); conditions: S. cerevisiae bub3 mutant strain, stronger effect = higher value
In short: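 Inhibition values come from growth of compound-treated mutant yeast normalised to vehicle-treated controls.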

[11] = NCI Yeast Anticancer Drug Screen. Data for the wt2 strain (AID 169);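 further: 0% = growth of vehicle-treated yeast cultures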; conditions: S. cerevisiae wt2 strain growth inhibition, stronger effect = higher value
In short: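 Treated yeast vs. vehicle-treated yeast: growth inhibition determined.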

[12] = NCI Yeast Anticancer Drug Screen. Data for the mlh1 strain (AID 171);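 further: 0% = growth of vehicle-treated control cultures of the same strain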; conditions: S. cerevisiae mlh1 strain growth inhibition, stronger effect = higher value
In short: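 A yeast strain with a defined genetic lesion serves as the test organism. Cultures receive compound or vehicle, and growth is measured.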

[13] = NCI Yeast Anticancer Drug Screen. Data for the sgs1 strain (AID 173);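 further: 0% = growth of vehicle-only control cultures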; conditions: S. cerevisiae sgs1 mutant, stronger effect = higher value
In short: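 A genetically defined yeast mutant is incubated with the test compound, and its growth is compared to that of the same strain given vehicle.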

[14] = NCI Yeast Anticancer Drug Screen. Data for the mlh1 rad18 strain (AID 175); conditions: S. cerevisiae mlh1 rad18 strain growth inhibition, stronger effect = higher value
In short: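 Steps: expose repair-defective yeast to compound; measure growth; express inhibition against vehicle-treated controls.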

[15] = NCI Yeast Anticancer Drug Screen. Data for the rad18 strain (AID 177); conditions: S. cerevisiae rad18 mutant growth inhibition, stronger effect = higher value
In short: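 Measured value is growth inhibition of a yeast strain bearing a DNA repair alteration, referenced to vehicle-treated cells.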

[16] = at 5.0 µM (retest, dose inferred, filed as 0.5)
[17] = at 50.0 µM (retest, dose inferred, filed as 5.0)

Measured: growth inhibition

CN(C)CCn1c2ccccc2c2nc3cc4ccccc4cc3nc21
inactive: [1]; at 1.2 µM 15% | [1]; at 3.7 µM 23% | [1]; at 11.0 µM 28% | [2]; at 1.2 µM 0% | [2]; at 3.7 µM 38% | [3]; at 1.2 µM -2% | [3]; at 3.7 µM 4% | [3]; at 11.0 µM 14% | [3]; at 33.0 µM 69% | [4]; at 1.2 µM 12% | [4]; at 3.7 µM 34% | [4]; [16] 48% | [5]; at 1.2 µM -18% | [5]; at 3.7 µM -10% | [5]; [16] 26% | [5]; at 11.0 µM 14% | [6]; at 1.2 µM -4% | [6]; at 3.7 µM 7% | [6]; at 11.0 µM 28% | [7]; [16] 10% | [8]; at 1.2 µM 0% | [8]; at 3.7 µM 3% | [8]; at 11.0 µM 21% | [8]; at 33.0 µM 57% | [9]; [16] 30% | [10]; at 1.2 µM -13% | [10]; at 3.7 µM 10% | [10]; [16] 13% | [10]; at 11.0 µM 3% | [11]; at 1.2 µM 18% | [11]; at 3.7 µM 15% | [11]; at 11.0 µM 27% | [12]; at 1.2 µM 2% | [12]; at 3.7 µM 9% | [12]; at 11.0 µM 33% | [13]; at 1.2 µM -2% | [13]; at 3.7 µM 5% | [13]; at 11.0 µM 25% | [14]; [16] 34% | [15]; at 1.2 µM -11% | [15]; at 3.7 µM -10% | [15]; at 11.0 µM 11%
active: [1]; at 33.0 µM 78% | [1]; at 100.0 µM 98% | [2]; at 11.0 µM 88% | [2]; at 33.0 µM 94% | [2]; at 100.0 µM 97% | [3]; at 100.0 µM 98% | [4]; at 11.0 µM 85% | [4]; at 33.0 µM 95% | [4]; [17] 95% | [4]; at 50.0 µM 89% | [4]; at 100.0 µM 98% | [5]; at 33.0 µM 70% | [5]; [17] 99% | [5]; at 50.0 µM 86.6% | [5]; at 100.0 µM 98% | [6]; at 33.0 µM 80% | [6]; at 100.0 µM 99% | [7]; [17] 91% | [7]; at 50.0 µM 88% | [8]; at 100.0 µM 98% | [9]; [17] 94% | [9]; at 50.0 µM 84.3% | [10]; at 33.0 µM 72% | [10]; [17] 95% | [10]; at 50.0 µM 87.6% | [10]; at 100.0 µM 98% | [11]; at 33.0 µM 77% | [11]; at 100.0 µM 98% | [12]; at 33.0 µM 80% | [12]; at 100.0 µM 98% | [13]; at 33.0 µM 85% | [13]; at 100.0 µM 98% | [14]; [17] 98% | [14]; at 50.0 µM 71.2% | [15]; at 33.0 µM 87% | [15]; at 100.0 µM 98%
